# SENP6 inh: SENP6 protease inhibitors, primary screen, biochemical, luminescence, uHTS. Sentrin-specific protease 6 (Homo sapiens), Q9GZR1. Recombinant SENP6 catalytic domain, aminoluciferin luminescence. inhibition, % at 10 µM. 330,000 compounds, 1.8% hits. AID 2599, 2010;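 active = inhibition above about 50% at the single tested dose, limit read from the data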;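 note: plate controls were DMSO wells with enzyme for no effect and DMSO wells lacking enzyme for full effect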
# SENP8 block-1: SENP8 protease inhibitors, primary screen, biochemical, luminescence. Sentrin-specific protease 8 (Homo sapiens), Q96LD8. purified SENP8, Z-RLRGG-aminoluciferin cleavage. inhibition, % at 10 µM. 330,000 compounds, 1.2% hits. AID 2540, 2010; in the data active = inhibition above about 50%
# Target sequence (Q96LD8 whole entry, looked up): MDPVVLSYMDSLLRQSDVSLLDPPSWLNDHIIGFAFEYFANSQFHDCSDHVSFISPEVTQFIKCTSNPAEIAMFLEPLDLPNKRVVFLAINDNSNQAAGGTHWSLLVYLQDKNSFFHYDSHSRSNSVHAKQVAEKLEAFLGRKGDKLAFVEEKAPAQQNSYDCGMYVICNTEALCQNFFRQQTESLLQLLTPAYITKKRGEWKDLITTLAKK
# HSP90 inh: HSP90 inhibitors, primary screen, cell lysate, luminescence; 290,000 compounds, 0.91% hits; Rabbit reticulocyte lysate, luciferase refolding luminescence, 3 h; inhibition, % at 5.6 µM; Heat shock protein HSP 90 (rabbit reticulocyte lysate; luciferase refolding);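 active = inhibition above the screen-wide mean plus 3 SD, computed separately per campaign, cut at about 16% in these data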;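 note: 0% = DMSO wells and 100% = 60 µM geldanamycin wells; inhibitors lower the luminescence because luciferase stays unfolded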
# SENP7 block: SENP7 protease inhibitors, primary screen, biochemical, luminescence, uHTS; Sentrin-specific protease 7 (Homo sapiens), Q9BQF6; recombinant SENP7, Z-RLRGG-aminoluciferin luminescence, 40 min; inhibition, % at 5 µM; 330,000 compounds, 1.5% hits; AID 434973, 2010;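 active = inhibition above about 50% at the single test dose, limit read from the data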;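 note: plate controls were DMSO with enzyme for no effect and no enzyme buffer wells for full effect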
# Target sequence (Q9BQF6 706-1050 limits assumed): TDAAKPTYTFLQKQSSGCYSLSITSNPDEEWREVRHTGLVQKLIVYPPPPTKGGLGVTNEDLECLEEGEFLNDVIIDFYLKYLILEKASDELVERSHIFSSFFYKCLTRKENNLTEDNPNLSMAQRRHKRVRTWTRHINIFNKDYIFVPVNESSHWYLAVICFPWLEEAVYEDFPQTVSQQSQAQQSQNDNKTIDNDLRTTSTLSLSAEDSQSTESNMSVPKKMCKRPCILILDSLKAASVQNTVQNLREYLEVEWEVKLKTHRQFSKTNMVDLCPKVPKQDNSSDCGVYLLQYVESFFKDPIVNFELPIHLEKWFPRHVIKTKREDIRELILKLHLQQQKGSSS
# SENP8 block-2: human SENP8 protease inhibitors, primary screen, biochemical, fluorescence, Nedd8 protein substrate, uHTS; Sentrin-specific protease 8 (Homo sapiens), Q96LD8; recombinant SENP8; inhibition, % at 20 µM; 360,000 compounds, 0.64% hits; in the data active = inhibition mostly above about 40%, no sharp cut-off; inactive = mostly below about 27%
# SENP8 conf: SENP8 protease inhibitors, retest, confirmation, biochemical, luminescence, single concentration | shares compounds with SENP7 block | Recombinant SENP8, Z-RLRGG-aminoluciferin luminescence, 60 min | inhibition, % at 12.5 µM | 6,200 compounds, 40% hits;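 active = mean inhibition across replicates above about 50%, limit read from the data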
# SENP6 conf: SENP6 protease inhibitors, confirmation, biochemical, luminescence, single concentration; AID 488915, 2010; recombinant SENP6, Z-RLRGG-aminoluciferin luminescence; shares compounds with SENP7 block; 6,200 compounds, 58% hits; inhibition, % at 12.5 µM
# SENP7 confirm: SENP7 protease inhibitors, retest, confirmation, biochemical, luminescence, single concentration. shares compounds with SENP7 block. recombinant SENP7, Z-RLRGG-aminoluciferin luminescence, 40 min. inhibition, % at 12.5 µM. 6,200 compounds, 69% hits
# Casp3 select: caspase-3 protease inhibitors, confirmation, selectivity assay for SENP inhibitor project, biochemical, single concentration | shares compounds with SENP7 block | purified caspase-3, Z-DEVD-aminoluciferin luminescence, 60 min | inhibition, % at 12.5 µM | 6,200 compounds, 60% hits | AID 488918, 2010;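 active = mean inhibition above about 50%, limit read from the data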;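 note: plate controls were enzyme with DMSO for no effect and wells without caspase-3 for full effect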
# Luc interf: interferes with luciferase luminescence in SENP counter-screen; 6,200 compounds, 39% hits; shares compounds with SENP7 block; inhibition, % at 12.5 µM; Pre-incubated SENP8/Z-RLRGG-aminoluciferin, luciferase luminescence interference; AID 488919;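 active = mean inhibition above about 50% when retested at one dose, limit read from the data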;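 note: plate controls were DMSO wells with completed reaction for no effect and substrate without enzyme for full effect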
# * = called active by the depositor; x = no result shown. This is a sample that favours compounds with a hit; in the whole collection about 2.7% have one here.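 Rule for the calls, unless noted: active = mean inhibition above about 50% in the one-dose retest (limit read from the data); inactive = the rest.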
SMILES,SENP6 inh,SENP8 block-1,HSP90 inh,SENP7 block,SENP8 block-2,SENP8 conf,SENP6 conf,SENP7 confirm,Casp3 select,Luc interf
CCS(=O)(=O)N1CCCC(C(=O)NCCN2CCC(Cc3ccccc3)CC2)C1 (configuration not stated),-6,4,-1,7,18,x,x,x,x,x
CCCC[n+]1ccc(-c2nc3ccc([N+](=O)[O-])cc3[nH]2)cc1,-31,-9,-1,-15,-120,x,x,x,x,x
NC(=S)Nc1cccc2cccnc12,-4,3,7,4,5,x,x,x,x,x
Clc1ccccc1-c1nc(-c2cccnc2)no1,84*,64*,0,81*,30,9,72*,93*,77*,64*
O=C1NC[C@H](Cc2ccccc2)N(CC2CCCCC2)C1=O,6,2,x,-7,8,x,x,x,x,x
O=C(/C=C/c1ccccc1)Nc1cccnc1,66*,51*,-2,76*,7,-19,57*,90*,84*,72*
CSc1nsc2nc(=O)c(/C=C3\C=Nc4ccccc43)c(N)n12,86*,72*,-3,39,-7,69*,72*,92*,41,76*
CC(C)CNC(=S)NNC(=O)c1csc2c1CCCC2,12,11,-2,50*,8,1,2,-4,-2,-2
O=C(c1[nH]c(C(F)(F)F)nc1-c1ccccc1)N1CCN(CCN2CCOCC2)CC1,x,x,x,x,17,x,x,x,x,x
Nc1cc(=O)[nH]c(SCC(=O)NNC(=O)c2ccccc2)n1,-15,2,x,-13,-2,x,x,x,x,x
CCN(CC)c1ccc(/C=N/N2CCN(Cc3ccccc3Cl)CC2)cc1,-23,-4,-5,1,15,x,x,x,x,x
COc1ccccc1-c1nc(-c2ccc(C)nc2OC)no1,17,-1,-7,26,-5,x,x,x,x,x
Cc1ccccc1NC(=O)Cc1nc(-c2c[nH]c(C(=O)N3CCCC3)c2)cs1,-6,3,x,-6,-23,x,x,x,x,x
O=C(Nc1ccc(N2CCOCC2)cc1)c1ccncc1,-9,-4,1,5,33,x,x,x,x,x
Cc1c(NC(=O)c2ccc(=O)oc2)c(=O)n(-c2ccccc2)n1C,7,3,-1,3,-48,x,x,x,x,x
Cc1ccc(-n2c(C)cc(C3=NNC(=NC4CC4)SC3)c2C)cc1C,42,56*,6,0,1,82*,84*,93*,74*,53*
CN(C)c1ccc(NC(=O)C[n+]2ccccc2)cc1,-7,0,2,-13,10,x,x,x,x,x
CCc1cc(C(=O)NNC(=S)Nc2cccc(C)c2)cs1,75*,39,-2,56*,13,25,25,8,9,19
Cc1ccc(NC(CC(=O)c2ccccc2)c2ccc(F)cc2)cc1 (configuration not stated),-3,-3,1,0,2,x,x,x,x,x
CC(=O)Nc1cccc(OCC(=O)Nc2sccc2C(N)=O)c1,68*,48,1,67*,4,40,48,86*,73*,28
C=C1CCc2c([nH]c3ccc(OCC(C)C)cc23)C1=O,95*,8,-1,-2,-279,12,4,7,4,3
CSc1cccc(NC(C)=O)c1,-13,-2,3,1,-2,x,x,x,x,x
O=C(Nc1ccccc1)Nc1cccc2cccnc12,42,60*,-3,74*,8,80*,80*,94*,59*,77*
CCOc1ccc2oc(C(=O)Nc3ccc4c(c3)OCO4)c(C)c2c1,73*,65*,4,62*,-31,63*,4,86*,53*,38
c1ccc(CSc2ccc(-c3ccco3)nn2)cc1,60*,19,-1,18,-3,21,54*,79*,52*,10
SMILES,SENP6 inh,SENP8 block-1,HSP90 inh,SENP7 block,SENP8 block-2,SENP8 conf,SENP6 conf,SENP7 confirm,Casp3 select,Luc interf
CC(C)(C)c1ccc(C(=O)C2CCCN(C(=O)c3ccccn3)C2)cc1 (configuration not stated),5,2,3,102*,5,-9,-7,-10,0,4
Cc1cc(C(=O)Nc2cc(C(C)(C)C)on2)c(C)o1,73*,64*,-2,71*,2,15,25,44,51*,11
CC1(C(=O)Nc2nnc(C(C)(C)C)s2)Cc2ccccc2C(=O)O1 (configuration not stated),-14,1,0,101*,12,-1,-2,-3,-2,0
O=C(O)CSc1ncnc2c1sc1nc(-c3ccccc3)c3c(c12)CCC3,-13,-6,-1,-8,-110,x,x,x,x,x
NC(=O)c1ccsc1NC(=O)c1ccc(N2CCCC2=O)cc1,90*,87*,12,89*,-286,92*,91*,100*,94*,12
CCn1c(CNC(=O)c2ccco2)nnc1SCC(=O)c1ccccc1,-6,-3,3,-13,9,x,x,x,x,x
O=C(c1ccc(S(=O)(=O)N2CCCCC2)cc1)N1CCN(Cc2ccc3c(c2)OCO3)CC1,x,x,2,x,20,x,x,x,x,x
Cc1cc(C)c2c(=O)[nH]c(SCC(=O)Nc3cccc(S(=O)(=O)N(C)C)c3)nc2n1,-4,6,x,3,-44,x,x,x,x,x
Cc1ccc(C(=O)N/C(=C/c2ccco2)C(=O)NCCc2c[nH]c3ccccc23)cc1,-14,-10,1,-5,-4,x,x,x,x,x
Cc1ccc(S(=O)(=O)N2CCOCC2)cc1NC(=O)CN1C(=O)NC(C)(c2ccc(Cl)cc2Cl)C1=O (configuration not stated),-11,0,x,10,-8,x,x,x,x,x
CCOc1ccc(C(=O)C(C)=O)c(OCC)c1,-2,-4,1,-1,3,x,x,x,x,x
